# Sampled rows, rich in hits. Any-hit rate of the full collection: about 14%.
# USP8 block – inhibitors of human USP8 deubiquitinase; inhibition, % at 20 µM; purified USP8, Ub-rhodamine cleavage fluorescence, 30 min; Ubiquitin carboxyl-terminal hydrolase 8 (Homo sapiens), P40818; 4.2% of 47,000 active
# USP17 inh – inhibitors of human USP17 deubiquitinase | Ubiquitin carboxyl-terminal hydrolase 17-like protein 5 (Homo sapiens), A8MUK1 | purified USP17, Ub-rhodamine cleavage fluorescence, 3 h | inhibition, % at 50 µM | 6.5% of 47,000 active
# Target sequence (A8MUK1 whole entry, looked up): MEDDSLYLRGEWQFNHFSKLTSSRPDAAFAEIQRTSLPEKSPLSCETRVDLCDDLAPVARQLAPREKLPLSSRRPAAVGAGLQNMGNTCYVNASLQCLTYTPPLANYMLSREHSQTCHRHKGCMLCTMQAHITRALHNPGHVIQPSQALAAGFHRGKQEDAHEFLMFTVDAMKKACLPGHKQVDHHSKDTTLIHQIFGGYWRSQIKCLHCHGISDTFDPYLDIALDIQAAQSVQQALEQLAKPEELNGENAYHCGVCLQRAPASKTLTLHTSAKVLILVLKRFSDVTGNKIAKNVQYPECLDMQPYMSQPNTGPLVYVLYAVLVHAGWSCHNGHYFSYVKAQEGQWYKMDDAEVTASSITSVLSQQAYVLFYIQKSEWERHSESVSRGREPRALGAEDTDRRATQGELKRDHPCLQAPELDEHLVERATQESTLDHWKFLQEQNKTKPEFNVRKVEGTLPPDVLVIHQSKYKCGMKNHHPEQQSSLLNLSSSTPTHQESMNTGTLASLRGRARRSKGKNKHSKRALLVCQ
# USP30 inh – inhibitors of human USP30 deubiquitinase | Ubiquitin carboxyl-terminal hydrolase 30 (Homo sapiens), Q70CQ3 | purified USP30, Ub-rhodamine cleavage fluorescence | inhibition, % at 25 µM | 5.3% of 47,000 active | AID 1645860, 2021
# USP10 inh – inhibitors of human USP10 deubiquitinase; 1.1% of 47,000 active; purified USP10, Ub-rhodamine fluorescence, 60 min; inhibition, % at 20 µM
# USP28 block – inhibitors of human USP28 deubiquitinase; 3% of 47,000 active; purified USP28, Ub-rhodamine cleavage fluorescence, 30 min; Ubiquitin carboxyl-terminal hydrolase 28 (Homo sapiens), Q96RU2; inhibition, % at 25 µM
# A number is an active result; n = inactive; x = no result given. No stated cut-off is given here; in the data, active means inhibition above about 30%; inactive means the rest.
SMILES,USP8 block,USP17 inh,USP30 inh,USP10 inh,USP28 block
Cc1cc(NCC(=O)Nc2cccc(F)c2)n2nc(-c3cccnc3)nc2n1,n,n,n,n,n
CN(Cc1ccccc1)S(=O)(=O)c1ccc(N2CCCCS2(=O)=O)cc1,n,37,x,n,x
O=C1CC(O)C(O)c2cccc(O)c21 (centres undefined),76.5,90.5,n,n,34.1
O=S1(=O)CCN(Cc2cccnc2)c2c(F)nc(N3CCOCC3)c(F)c21,91,54,n,n,n
Cn1nc(C(=O)N2CCCCC2)c2c1-c1ccsc1CC2,n,n,x,n,x
CN(C(=O)c1cccs1)c1nc2c(s1)CCc1occc1-2,n,36.9,n,n,n
c1ccc(Nc2ccc(C3CN(c4ncccn4)CCO3)nc2)nc1 (centres undefined),n,n,n,n,n
COc1ccc2nc(N(Cc3ccncc3)C(=O)c3ccccc3)sc2c1,n,n,n,n,n
Cc1noc(-c2cccc(=O)n2CC(=O)Nc2ccc(C)c(C)c2)n1,n,70.8,n,n,n
CCOC(=O)c1cnn(-c2ccc(C(=O)NCC3CCCO3)cc2)c1N (centres undefined),n,n,n,n,n
COc1ccccc1NC(=O)Cn1cc(C(=O)c2ccc(C)cc2)c(=O)c2cc(Cl)ccc21,n,60.5,n,31.0,n
Cn1nc(-c2ccccc2)c(COC(=O)c2ccc([N+](=O)[O-])cc2)c1Cl,n,59.5,n,n,n
N#Cc1ccc(Cl)cc1NC(=O)COc1cccnc1[N+](=O)[O-],n,50.3,31.3,n,n
CCc1nc(SCC(=O)Nc2ccccc2Cl)c2oc3ccccc3c2n1,n,58.0,n,n,n
CCOc1cccc(NC(=O)c2ccc(S(=O)(=O)N3CCc4ccccc4C3)cc2)c1,n,53,41,n,n
O=C(c1ccco1)N1CCN=C1SCc1ccc([N+](=O)[O-])cc1,n,43,53,n,61
CS(=O)(=O)c1ccc(NC(=O)C2CN(c3nc4c(F)cccc4s3)C2)cc1,n,55,n,n,n
C[C@H](Cc1cc2c(cc1O)OCO2)[C@@H](C)Cc1cc2c(cc1O)OCO2,64.4,100.4,92.5,84.0,96.9
COc1ccc(-c2cc(-c3ccc(F)cc3)[nH]c(=O)c2C#N)cc1,58,x,79,40,n
CCOC(=O)C1CCN(C(=O)COc2ccc3c(=O)c(Oc4ccc(F)cc4)c(C)oc3c2)CC1,n,n,30,n,n
Cc1ccc(-c2ncc(C(=O)NC(C)c3ccccn3)c(-c3ccncc3)n2)cc1 (centres undefined),n,n,n,n,n
CCN(CC)c1nc(F)c2c(c1F)S(=O)(=O)CCN2Cc1ccccc1,95,64,n,n,n
Cc1nc(N2CCC(C)CC2)ncc1-c1cc(=O)[nH]c(N2c3ccccc3CC2C)n1 (centres undefined),44,n,n,n,n
COc1ccc(-c2noc(NCCc3ccccc3)n2)cc1,n,37,n,n,n
COc1ccc(NS(=O)(=O)c2cc(NC(=O)CCCc3c[nH]c4ccccc34)ccc2N2CCCC2)cc1,n,n,n,n,n
SMILES,USP8 block,USP17 inh,USP30 inh,USP10 inh,USP28 block
Cc1cccc(Cn2cc(S(=O)(=O)N3CCOCC3)ccc2=O)c1,n,n,n,n,n
COc1cccc(NC(=O)Nc2ccc(CCc3nc4ccccc4[nH]3)cc2)c1,n,42,n,n,66
O=C(c1cnccn1)N1CC[C@@H]2Oc3ccccc3S(=O)(=O)N(CC3CC3)[C@H]2CC1,n,n,n,n,n
CCCc1cc(=O)[nH]c(N2CCN(c3ccc(F)cc3)CC2)n1,n,n,n,n,n
CN(Cc1ccccc1)S(=O)(=O)c1ccc2[nH]c(=O)[nH]c2c1,n,37,n,n,n
Cc1ccc(C(=O)N2CCOCC(Cc3ccc4nccn4n3)C2)cn1 (centres undefined),n,n,n,n,n
CSc1ccccc1NC(=O)c1ccc(N2CCOCC2)nn1,n,x,n,n,n
Cc1ccc(Cn2nnc3c(=O)[nH]c(C4CCN(C(=O)Cc5ccccc5)CC4)nc32)cc1,n,n,n,n,n
CCn1ccc2c(cc(C(=O)Nc3cccc(F)c3)n2C)c1=O,n,39,n,n,43
CCN1C[C@@]23CN(C(=O)c4cccc(OC)c4)C[C@@H](C[C@@H]2S1(=O)=O)O3,n,n,n,n,n
COc1c(O)c2c(c3cc(C(=O)O)[nH]c13)CCN2C(N)=O,n,37,n,n,n
Cc1nc2sc3c(SCC(=O)Nc4ccccn4)ncnc3c2c2c1COC(C)(C)C2,n,n,n,n,n
CCOc1ccc(C(=O)Nc2cccc(-c3nc4ccccc4o3)c2)cc1Br,n,n,n,n,n
Fc1ccc(-c2nn3c(-c4ccc5c(c4)OCO5)nnc3s2)cc1,64.3,n,n,n,n
CCN1CCN(c2ncc(C(=O)N3CCN(c4ccccc4)CC3)c3ccccc23)CC1,n,n,n,n,n
CC(=O)N[C@@H]1C[C@H](c2cc(F)cc(F)c2)O[C@@H]2CCC[C@@H]12,n,n,n,n,n
Cc1ccc2[nH]c(=O)c(CN(CC3CCCO3)S(C)(=O)=O)cc2c1 (centres undefined),n,n,n,n,n
COc1cccc(N2CCN(C(=O)c3cc(C)[nH]n3)CC2)c1,n,n,x,n,x
CCCCCC(=O)C(CCCC)c1oc(=O)c(CCCC)c(O)c1CCCC (centres undefined),n,30.3,n,39.1,n
Cc1ccc(F)cc1NC(=O)CCCc1c[nH]c2ccccc12,n,n,n,n,n
Cc1ccc(Cn2nnc3c(=O)[nH]c(C4CCN(C(=O)c5ccccc5)CC4)nc32)cc1,n,n,43,n,n
CSC1=N/C(=C/c2ccccc2)C(=O)N1c1ccc(F)c(Cl)c1,n,n,33,n,n
CSc1ncc(C(=O)NC(C)c2ccccc2)c(-c2ccccc2)n1 (centres undefined),n,60,n,n,n
O=C(Cn1c(=O)n(Cc2ccncc2)c(=O)c2ncccc21)Nc1ccccc1,n,n,n,n,n
Cc1ccc(C)c(CN2C(=O)COc3ccc(C(=O)c4ccccc4C(=O)O)cc32)c1,n,n,36,n,n
SMILES,USP8 block,USP17 inh,USP30 inh,USP10 inh,USP28 block
Cn1c(=O)c2cc(C(=O)Nc3ccc(Cl)c4cccnc34)cnc2n(C)c1=O,n,n,n,n,n
Cc1ccc(C)c(S(=O)(=O)N2CCN(c3nc(-c4cccs4)nc4ccccc34)CC2)c1,n,n,31,n,n
Cc1ccc(NC(=O)Cn2cc(S(=O)(=O)N3CCCC3)ccc2=O)cc1,n,52.4,n,n,n
CCOc1ccccc1CNC(=O)c1cc2c(=O)n(C)ccc2n1C,n,n,n,n,n
O=C(Nc1ccccc1)C1Cn2ccnc2C2(CCN(C(=O)Nc3ccc(F)cc3)CC2)O1 (centres undefined),n,n,n,n,n
CCNC(=O)c1ccc(N2CCNCC2)c(NS(=O)(=O)c2cc(C)c(C)cc2C)c1,46,n,n,n,n
Cc1cc(C(=O)Nc2ccc3c(c2)OCCO3)no1,n,n,n,n,63.3
CC(=O)c1sc(NC(=O)COc2ccc(N(C)S(=O)(=O)c3ccc(C)cc3)cc2)nc1C,n,n,n,n,n
